PubChem BioAssay (EPA / NIEHS)
Values joined by “and” are separate entries in the source; they are usually repeats but may differ in a detail not shown here. Identical values can stand only once. A structure can be active in one record and inactive in another. Active and inactive are the calls of the source. The calls were made as follows: active = hit-call score of the fitted dose curve at least 0.9, where 1 is the maximum; inactive = score below 0.9.

The molecules below were run on Tissue plasminogen activator (tPA), PLAT (gene 5327) (assay: BSK_BE3C_tPA: BioMAP Diversity Plus: BE3C Assay for Tissue plasminogen activator (tPA) Biomarker Activity (AID 2283041)). Conditions: primary human bronchial epithelial cells; actives raise or lower the signal.
Procedure: BSK_BE3C is a cell-based, multiplexed-readout assay that uses bronchial epithelial cell, a human lung primary cell, with measurements taken at 24 hours after chemical dosing in a 96-well plate.BSK_BE3C_tPA is an assay component measured in the BSK_BE3C assay. It measures tPA antibody related to regulation of gene expression using ELISA technology.Data from the assay component BSK_BE3C_tPA was analyzed into 1 assay endpoint. This assay endpoint, BSK_BE3C_tPA, was analyzed with bidirectional fitting relative to DMSO as the negative control and baseline of activity. Using a type of binding reporter, gain or loss-of-signal activity can be used to understand changes in the signaling as they relate to the gene PLAT. Furthermore, this assay endpoint can be referred to as a primary readout, because this assay has produced multiple assay endpoints where this one serves a signaling function. To generalize the intended target to other relatable targets, this assay endpoint is annotated to the protease intended target family, where the subfamily is serine protease.
The levels of cell surface (or secreted, indicated by the prefix "s") biomarker endpoints were measured by ELISA. Overt cytotoxicity to cells in confluent adherent cultures (all systems other than the BT system) was assessed by measuring total protein levels using sulforhodamine B (SRB) staining in parallel cultures at the time of biomarker measurements, indicated as SRB endpoints. For proliferation assays for adherent cell types, individual cell types are cultured at sub-confluence and relative cell numbers quantified by SRB staining at time points optimized for each system (48 h: 3C and CASM3C systems; 72 h: BT and HDF3CGF systems; 96 h: SAg system). SRB was performed by staining cells with 0.1% SRB after fixation with 10% TCA and reading wells at 560 nm.Viability and proliferation of PBMC (T cells) was quantified by Alamar Blue reduction for the SAg and BT systems. For PBMC viability (referred to as PBMC Cytotoxicity within the assay endpoint names), cells were plated (75,000/well in a 96-well plate) and then chemical samples added for 1 h before addition of activators, SEB and TSST-1 (20 ng/mL final concentration each). Cells were incubated for 90 h. Then, Alamar Blue (20 uL/well) (Invitrogen, Cat DAL1100) was added for 6 h, and the plates were read with a fluorescence microplate reader at 546/580 nm (excitation/emission). For PBMC proliferation, cells were plated and activated as above but incubated for only 16 h prior to addition of Alamar Blue. Plates were read after 6 h.

SMILES | AC50 | outcome
O=C(c1ccc(OCCN2CCCCC2)cc1)c1c(-c2ccc(O)cc2)sc2cc(O)ccc12 | 20 µM (active) | 
O=C(O)C(F)(F)OC(F)(F)C(F)(F)OC(F)(F)C(F)(F)C(F)(F)C(F)(F)F | 12.4 µM (active) | inactive
CCCCCCCCCC(=O)OCC | 20 µM (active) | 
CC(=O)OCC=C(C)CCC=C(C)CCC=C(C)C | 3.97 µM (active) | 
CCCCCCCCCCCCS |  | inactive
CC(C)Cc1ccc(C(C)C(=O)O)cc1 (stereo not given) |  | inactive
O=S1(=O)CC(Cl)(Cl)C(Cl)(Cl)C1 | 0.964 µM (active) | 
COc1ccccc1NC(=O)CC(C)=O |  | inactive
CCCO[Si](OCCC)(OCCC)OCCC |  | inactive
CCOC(=O)CCCCCCCCC(=O)OCC |  | inactive
CCn1cc(C(=O)O)c(=O)c2ccc(C)nc21 |  | inactive
O=C(O)C(F)(F)C(F)(F)C(F)(F)C(F)(F)C(F)(F)C(F)(F)C(F)(F)C(F)F |  | inactive
C=C(C)C(N)=O |  | inactive
COC(=O)c1ccc(C(=O)OC)cc1 |  | inactive
CC(=O)CCC=C(C)CCC=C(C)C |  | inactive
c1ccc(OCCOc2ccccc2)cc1 |  | inactive
CCCCN(CCO)CCO |  | inactive
C=C(F)C(=O)OC(C(F)(F)F)C(F)(F)F |  | inactive
CCCCCCCC1CCCC1=O (stereo not given) | 33.4 µM (active) | 
c1ccc(Sc2ccccc2)cc1 | 20 µM (active) | 

SMILES | AC50 | outcome
C[C@]12CC[C@@H]3c4ccc(O)cc4CC[C@H]3[C@@H]1CC[C@@H]2O |  | inactive
CC/C(=C(\c1ccccc1)c1ccc(OCCN(C)C)cc1)c1ccccc1 | 7.72 µM (active) and 14 µM (active) | 
CC(=O)OC(C)(C)C1CC=C(C)CC1 (stereo not given) | 27.7 µM (active) | 
CCOC(=O)C=Cc1ccccc1 |  | inactive
CC(C)(CO)CO |  | inactive
OCC(F)(OC(F)(F)C(F)(OC(F)(F)C(F)(F)C(F)(F)F)C(F)(F)F)C(F)(F)F (stereo not given) |  | inactive
CC(=O)c1ccc(C)cc1 |  | inactive
OCCN1CCOCC1 |  | inactive
C#C[C@]1(O)CC[C@H]2[C@@H]3CCc4cc(O)ccc4[C@H]3CC[C@@]21C |  | inactive
Nc1ccc(N)c([N+](=O)[O-])c1 |  | inactive
O=S(=O)(O)C(F)(F)C(F)(F)OC(F)(F)C(F)(F)F |  | inactive
O=C1OC2(c3ccc(O)cc3Oc3cc(O)ccc32)c2ccccc21 |  | inactive
c1ccc2c(c1)-c1ccc3ccc4cccc5cc-2c1c3c45 |  | inactive
C=C(C)C(=O)OCCC(F)(F)C(F)(F)C(F)(F)C(F)(F)C(F)(F)C(F)(F)C(F)(F)C(F)(F)F |  | inactive
CC=CC(=O)C1=C(C)C=CCC1(C)C |  | inactive
C=CC(=O)OCC(CO)(COC(=O)C=C)COC(=O)C=C |  | inactive
CCC(=O)OCC=Cc1ccccc1 |  | inactive
CC1=CC(C)C(C=O)C(C)C1 (stereo not given) (tested in a mixture with another compound) |  | inactive
CC1(C)[C@H](C=C(Cl)Cl)[C@H]1C(=O)OCc1cccc(Oc2ccccc2)c1 |  | inactive
